# From PubChem BioAssay
# Most compounds without a hit are left out; they make up all but 11% or so of the library.
# ALDH1A1 inh: inhibitors of human aldehyde dehydrogenase 1A1; P00352; Purified ALDH1A1, NADH fluorescence, propionaldehyde substrate; Potency, µM (highest dose often 75.3 µM), without a hit: at the highest dose activity, negative = inhibition, most hits filed as inhibitors; 7.3% of 220,000 active;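 further: potency means the concentration at half of the fitted maximal effect; plate controls were no enzyme wells and a reference inhibitor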
# Target sequence (P00352 whole entry, looked up): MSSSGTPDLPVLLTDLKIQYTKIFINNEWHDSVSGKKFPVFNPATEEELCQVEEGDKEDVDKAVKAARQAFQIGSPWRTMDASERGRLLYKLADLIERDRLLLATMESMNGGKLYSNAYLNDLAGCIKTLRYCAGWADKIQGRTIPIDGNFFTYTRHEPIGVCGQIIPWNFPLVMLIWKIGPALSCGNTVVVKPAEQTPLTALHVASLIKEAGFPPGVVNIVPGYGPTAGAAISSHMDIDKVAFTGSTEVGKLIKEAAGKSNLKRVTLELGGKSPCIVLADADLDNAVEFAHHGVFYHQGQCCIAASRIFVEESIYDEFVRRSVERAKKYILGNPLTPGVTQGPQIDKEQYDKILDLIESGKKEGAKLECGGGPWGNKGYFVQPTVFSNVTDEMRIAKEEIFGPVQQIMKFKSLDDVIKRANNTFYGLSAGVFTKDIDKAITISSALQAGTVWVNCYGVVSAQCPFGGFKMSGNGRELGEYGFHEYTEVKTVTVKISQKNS
# IMPase Li cell: IMPase inhibition in cells with lithium potentiation. CHO-M1 cells, IP1 TR-FRET (IP-One), carbachol + lithium. Potency, µM (top dose mostly 59.4 µM), for inactives: at the highest dose activity, negative = IMPase inhibition, most hits filed as inhibitors. 0.35% of 210,000 active. AID 1457; active means well fitted curve in the direction sought with a large enough effect; inconclusive means small, poorly fitted or top-dose-only effect, or another doubt; inactive means no such curve, though single readings can be large; an effect the other way counts as inactive or inconclusive;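 further: IP1 builds up when IMPase is blocked and the TR-FRET signal falls; potency means the concentration at half of the fitted maximal effect; plate controls were basal vehicle for no effect and high inhibitor control for full effect; nearly all actives have a fitted effect of over 50% in size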
#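 CHO-M1, 2000 cells/well, 16–30 h culture; cpd + low Li+, 30 min 37C; lysis with d2-IP1/Eu-anti-IP1 Ab, 10 min RT; TR-FRET 665/620 ratio and 620 channel; AC50 via Hill.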
# HPGD block: inhibitors of human 15-hydroxyprostaglandin dehydrogenase (HPGD) | purified HPGD, NADH fluorescence kinetic, PGE2 substrate | 4.3% of 150,000 active | Potency, µM, for the others: at the highest dose activity change, negative = inhibition, usual class: inhibitors | AID 894; further: potency means the concentration at half of the fitted maximal effect
# Target sequence (P15428 whole entry, looked up): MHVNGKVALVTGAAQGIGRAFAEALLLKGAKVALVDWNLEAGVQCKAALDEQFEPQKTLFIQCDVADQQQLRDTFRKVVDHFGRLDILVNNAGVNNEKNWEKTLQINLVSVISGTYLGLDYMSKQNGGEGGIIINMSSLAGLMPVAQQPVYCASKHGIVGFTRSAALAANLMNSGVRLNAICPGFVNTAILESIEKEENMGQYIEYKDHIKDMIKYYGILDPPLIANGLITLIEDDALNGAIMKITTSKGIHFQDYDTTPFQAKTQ
#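 NADH formation kinetics: reaction with 30 uM PGE2 and 1 mM NAD+ (final), 20 nM enzyme, Tris-HCl pH 8 with Tween 20, after 15 min compound preincubation at room temperature. Fluorescence change, last versus first of five reads.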
# IMPase cell inh: membrane-permeable compound that blocks inositol monophosphatase | inhibition (IP1 accumulation), % at 46.1 µM | P97697 | CHO-M1 cells, IP1 accumulation, HTRF TR-FRET ratio | 120,000 tested, under 10 active; active means well fitted curve in the direction sought with a large enough effect in the signal ratio, not every such curve was filed as active; inconclusive means small, poorly fitted or top-dose-only effect, or a change in a side signal; inactive means no such curve, though single readings can be large or run the other way; the % refers to the signal ratio;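 further: cells stimulated with carbachol in lithium chloride buffer; plate controls were DMSO basal wells for no effect and reference inhibitor wells for full effect; higher means more IMPase inhibition seen as more IP1 and lower FRET ratio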
#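 CHO-M1 cells (CHO stably expressing M1 receptor), compound up to 46 uM final, stimulated with carbachol (50 uM as added) in buffer with 50mM LiCl, pH 7.4, 30 min at 37C. Cytosolic IP1 read by TR-FRET; AC50 from Hill fits.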
# 12-hLO inh: blocks human 12-lipoxygenase activity; purified 12-hLO, xylenol orange hydroperoxide absorbance; 0.12% of 150,000 active; Potency, µM (doses to about 57.1 µM), without a hit: at the top dose activity change, negative = inhibition, actives largely listed as inhibitors; AID 1452; active means well fitted curve in the direction sought with a large enough effect; inconclusive means small, poorly fitted or top-dose-only effect, or another doubt; inactive means no such curve, though single readings can be large; an effect the other way counts as inactive or inconclusive; further: potency means the concentration at half of the fitted maximal effect; nearly all actives have a fitted effect of over 55% in size
#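 Lipoxygenase turnover measured by absorbance at 573 and 405 nm after Fe-XO development. Human 12hLO 150 nM, arachidonate 40 uM, pH 7.0 Hepes buffer with detergent; 15 min compound preincubation, 30 min reaction.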
# PNC inhibitor: blocks assembly of the perinucleolar compartment | activity change (PNC), negative = inhibition, % at 10 µM | PC3M PTB-GFP, PNC prevalence imaging, 16 h; hits give low values | AID 2417 | 3.1% of 140,000 active;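 active means readout at or below -70, meaning at least 70% loss of cells showing the perinucleolar compartment, a nuclear body marking cancer cells; inconclusive means readout between -30 and a set limit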;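 further: plate controls were DMSO wells for no effect and camptothecin positive control wells for full effect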
#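 Compounds are pinned in duplicate onto adhered PC3M cells stably expressing GFP-tagged PTB and incubated 16 h at 37 C. Cells are then fixed, nuclei stained with Hoechst, and PNC-positive cells counted.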
# An asterisk follows results filed as active; i = inactive; ? = inconclusive; · = no result given; [ ] = dose if it differs, or a comment. Unless noted, the call rests on the fitted dose curve; in most records, active means well fitted inhibition curve with a large enough effect (not every such curve was filed as active); inconclusive means small, poorly fitted or top-dose-only effect, or another doubt; inactive means no such curve, though single readings can be large or run the other way. Unless noted, on the % scale 0 is the no-effect control and ±100 the full control effect.
SMILES,ALDH1A1 inh,IMPase Li cell,HPGD block,IMPase cell inh,12-hLO inh,PNC inhibitor
COCCCNC(=O)C1CCN(S(=O)(=O)c2c(C)noc2/C=C\c2ccc(OC)cc2)CC1,?,13.7%[38.3 µM],i,0.0,2.4%,-109.2*
COc1ccc(C(=O)/C=C/c2ccccc2)c(OC)c1,-10.5%,-4.4%,·,·,·,·
CCC(=O)O,2.0%,4.1%,-11.9%,·,3.2%[0.00818 µM],·
Cc1nc2cc(-c3ccc(Cl)cc3)nn2c(NCCN(C)C)c1C,?,14.9%,·,·,·,·
CCCCCCCCC(=O)NC(NC(=S)N1CCOCC1)C(Cl)(Cl)Cl (stereo unspecified),?,5.7%,-20.8%,7.3,-9.1%,-100.0*
CSc1nc(N)c2ncn([C@@H]3O[C@H](COP(=O)(O)OP(=O)(O)O)[C@H](O)[C@H]3O)c2n1,6.1%,-1.7%,-6.7%,·,·,·
CCOC(=O)c1c(/N=C/c2cccc([N+](=O)[O-])c2O)sc(C)c1C,12.6µM*,15.4%,?,·,-17.3%,-1.8
CCC1CCCCN1CC(=O)N1CCCc2c1c(=O)oc1ccc(OCc3ccccc3)cc21 (stereo unspecified),·,·,·,6.1,·,·
COC(=O)C1=C(C)OC(N)=C(C#N)C1c1ccccc1 (stereo unspecified),?,10.7%[38.3 µM],-21.5%,17.7,-4.1%,-25.4
COc1ccc(C(=O)N(Cc2ccc(C(C)C)cc2)C2CCS(=O)(=O)C2)cc1 (stereo unspecified),·,·,·,-2.1,·,·
CC(C)OCCCNC(=O)C1CCC(CNS(=O)(=O)c2ccc(Cl)cc2)CC1 (stereo unspecified),?,-2.9%,-10.3%,·,-2.6%,28.8
Cc1ccc(C(=O)O/N=C\c2ccc(N3CCCCC3)c([N+](=O)[O-])c2)cc1,1.41µM*,-10.7%[38.3 µM],-16.3%,-1.5,6.1%,?
Clc1ccc([C@H](Cn2ccnc2)OCc2c(Cl)cccc2Cl)c(Cl)c1,-8.3%[20.9 µM],8.1%,-5.2%,3.4[20.6 µM],-1.2%[25.6 µM],·
CC(C)CC1C(C#N)=C(N)Oc2n[nH]c(-c3ccccc3)c21 (stereo unspecified),?,4.1%,-15.4%,4.7,-8.6%,-100.0*
CCOC(=O)c1ccc(NC(=O)CC2SC(=NC)N(C)C2=O)cc1 (stereo unspecified),12.6µM*,15.9%[38.3 µM],-9.1%,-9.1,0.9%,?
O=C(Nc1cnn(Cc2ccc(Cl)c(Cl)c2)c1)c1nc2ncccn2n1,-2.7%,-2.4%[38.3 µM],20µM*,6.2,-7.7%,20.8
O=C(NC1CCCCC1)c1cc(-c2ccco2)on1,-5.0%,·,·,-18.9,-4.7%,1.6
Cc1ccc(S(=O)(=O)N2CCN(C(=O)N3CCOCC3)C2C(C)C)cc1 (stereo unspecified),-1.8%,-0.2%[38.3 µM],-1.1%,4.7,-0.6%,-24.6
O=C(NCCCO)C(=O)NCc1ccccn1,6.3%,-4.9%,·,·,·,·
Cc1cccc(N=C2NC(=O)/C(=C/C=C/c3ccco3)S2)c1C,2.82µM*,21.8%,7.94µM*,-8.7,?,24.5
CCOC(=O)c1c(-c2cccs2)csc1NC(=O)CSc1ncn[nH]1,20µM*,17.7%[38.3 µM],?,0.1,4.5%,?
O=S(=O)(c1ccc(-c2csc(-c3cccnc3)n2)cc1)N1CCCC1,?,21.8%[38.3 µM],?,-1.3,-3.7%,17.2
CCCCOCCOCCOCc1cc2c(cc1CCC)OCO2,10µM*,22.2%,-11.3%,·,-0.8%,·
CC(=O)C(Cc1ccccc1)NC(=O)CCl (stereo unspecified),22.4µM*,-5.4%,·,·,·,·
Cc1ccc(NS(=O)(=O)c2cc(NC(=O)c3ccc4c(c3)NC(=O)CS4)ccc2C)c(C)c1,14.1µM*,2.7%,·,·,·,·
SMILES,ALDH1A1 inh,IMPase Li cell,HPGD block,IMPase cell inh,12-hLO inh,PNC inhibitor
CCCCCC1=C(C(=O)OC)C(C(=O)OCC)N(S(=O)(=O)C(F)(F)F)c2ccccc21 (stereo unspecified),?,18.8%,-16.0%,·,-2.2%[0.00818 µM],·
Cc1[nH]n(-c2ccc(F)cc2)c(=O)c1/C=N/c1sc2c(c1C#N)CCCC2,?,5.5%[38.3 µM],-17.2%,-0.3,-1.6%,56.7
CC(C)NC(=O)CCS(=O)(=O)c1cccc2nonc12,25.1µM*,10.8%[38.3 µM],-5.1%,5.8,0.0%,12.7
O=C(NC(c1ccccc1)c1ccccc1)c1ccc(=O)[nH]n1,4.47µM*,6.4%,·,·,·,·
CC(C)OC(=O)CSc1nnc2c3ccccc3n(C)c2n1,?,10.2%,·,·,·,·
N#CC(Nc1ccccc1)c1ccccc1OCc1ccccc1 (stereo unspecified),17.8µM*,31.6%[38.3 µM],-15.5%,-1.6,-2.8%,-6.3
Cc1ccc(S(=O)(=O)NNc2ccccc2)c(C)c1,7.08µM*,6.3%,8.91µM*,·,?,?
COc1ccc(C(=O)CSC#N)cc1OC,1.26µM*,9.8%,·,·,·,·
O=C(OC(C(=O)NCc1ccc2c(c1)OCO2)c1ccccc1F)c1ccco1 (stereo unspecified),1.58µM*,14.4%[38.3 µM],?,6.2,-20.3%,13.1
COc1ccc2c(C)cc(SCC(=O)Nc3ncc(Cl)cc3Cl)nc2c1,?,12.6µM*,?,·,-2.8%,9.2
COc1ccc(C2C(C(=O)N3CCCCC3)c3ccccc3C(=O)N2C)cc1 (stereo unspecified),14.1µM*,·,·,0.6,-7.7%,6.2
Cc1cccc(N(C)C(=O)CCS(=O)(=O)c2cccc3nonc23)c1,?,27.4%[38.3 µM],-7.6%,6.2,0.3%,25.6
Cc1cc(C(=O)CSc2nnc(-c3ccccc3F)o2)c(C)n1Cc1cccs1,0.7%,-17.4%[38.3 µM],-6.7%,9.4,-8.5%,?
O=C(NC1CCCCCCC1)c1ccc(CNc2c(N3CCOCC3)c(=O)c2=O)cc1,?,0.9%,17.8µM*,5.8,-3.8%,-26.2
COc1ccc(-c2nnc(Nc3ccc(OCC(N)=O)cc3)c3ccccc23)cc1,·,·,·,2.1,·,·
Cn1c(C(=O)NC2CCCCC2)cc2sccc21,0.1%,·,·,5.7,2.0%,?
O=C(NCc1ccco1)c1c(F)cccc1Cl,-8.8%,4.2%,14.1µM*,·,-2.0%,-18.9
CCOc1ccc(CN(CCc2ccc3c(c2)OCO3)Cc2cc(OC)c(OC)cc2OC)cc1,·,·,·,4.3,·,·
O=C(CSc1nc2ccccc2[nH]1)c1ccc2c(c1)OCO2,28.2µM*,6.2%[38.3 µM],-12.1%,0.3,-17.7%,?
CCOC(=O)c1[nH]c2c(c1Cc1ccccc1)C(=O)CC(c1ccccc1)C2 (stereo unspecified),·,·,·,13.7,·,·
OC(COCC1COc2ccccc2O1)CN1CCCCC1 (stereo unspecified),16.9%,8.0%,1.9%,9.9,-3.5%,?
O=C(N/N=C/c1ccc2c(c1)OCO2)C1COc2ccccc2O1 (stereo unspecified),?,-14.0%[38.3 µM],-18.0%,9.8,-5.2%,?
CC1(C)COCN1COC1CCCCC1,4.2%[13.5 µM],5.1%,-6.1%,·,1.8%[11.4 µM],·
